Data on eight compounds can be found in PubChem BioAssay.

Experiment [1] is described as follows: E. coli DRC41 culture turbidity changes, primary screen, E. coli filamentation inducer project, strain DRC41, OD650, 48 h (AID 1152).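 Also: E. coli MC1000 strain DRC41 lacking acrAB efflux pump and sulA.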 The settings on record: E. coli DRC41 (acrAB sulA), higher = more signal, called active from +8 up or from −8 down.
Experiment [2] is described as follows: small-molecule binders of probe aLefty1, primary screen, biochemical, small-molecule microarray, 635/667 nm fluorescence (AID 1153).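 Also: score merges spot fluorescence with signal-to-noise ratio from the scanned slide images.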 The settings on record: higher = more signal.
Experiment [3] in a line: PSAC antagonists in infected red cells, primary screen, cell-based, P. falciparum Indochina, OD700, 1 h (AID 1154). The settings on record: P. falciparum Indochina infected RBC osmotic lysis, higher = more signal, called active from +8 up or from −8 down.
The nature of experiment [4]: PSAC antagonists in infected red cells, primary screen, cell-based, P. falciparum Indochina, OD700, 2 h (AID 1155).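 Also: lysis reports solute entry through the parasite surface anion channel PSAC; channel blockers reduce lysis of infected cells.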 The settings on record: P. falciparum Indochina infected erythrocytes, osmotic lysis OD700; higher = more signal, called active from +8 up or from −8 down.
The nature of experiment [5]: osmotic lysis modulators in infected erythrocytes, primary screen, PSAC antagonist project, cell-based, P. falciparum Indochina, OD700, 3 h (AID 1156). The settings on record: higher = more signal, called active from +8 up or from −8 down.
Experiment [6] can be described thus: PSAC antagonists in infected red cells, primary screen, cell-based, P. falciparum Indochina, OD700, 18 h (AID 1157). The settings on record: P. falciparum Indochina infected erythrocytes, osmotic lysis OD700, 18 h; higher = more signal, called active from +8 up or from −8 down.
Experiment [7] can be described thus: modulators of S6 phosphorylation in cells, primary screen, cell-based, A549, cytoblot, luminescence, serum-stimulated (AID 1158).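 Also: serum-stimulated A549 lung adenocarcinoma cells; signal is phosphorylated S6 detected by cytoblot immunostaining with HRP secondary.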 The settings on record: A549 phospho-S6 cytoblot, 5 h, higher = more signal.
Experiment [8] has as its target NADPH oxidase 2 (Homo sapiens) (UniProt P04839). Nature of the experiment: NOX2-dependent H2O2 signal modulators, primary screen, NOX inhibitor project, cell-based, HEK293-NOX2, PMA-stimulated, Amplex Red fluorescence (AID 1159). Also: test concentration not given here. The settings on record: 45 min, higher = more signal, called active from +8 up or from −8 down.
The target of experiment [9] is NADPH oxidase 4 (Homo sapiens) (UniProt Q9NPH5). The experiment in a line: NOX4-dependent H2O2 signal modulators, primary screen, NOX inhibitor project, cell-based, HEK293-NOX4, tetracycline-induced, Amplex Red fluorescence (AID 1160). The settings on record: 45 min, higher = more signal, called active from +8 up or from −8 down.
Sequence of NADPH oxidase 4 (Homo sapiens) (Q9NPH5 whole entry, looked up): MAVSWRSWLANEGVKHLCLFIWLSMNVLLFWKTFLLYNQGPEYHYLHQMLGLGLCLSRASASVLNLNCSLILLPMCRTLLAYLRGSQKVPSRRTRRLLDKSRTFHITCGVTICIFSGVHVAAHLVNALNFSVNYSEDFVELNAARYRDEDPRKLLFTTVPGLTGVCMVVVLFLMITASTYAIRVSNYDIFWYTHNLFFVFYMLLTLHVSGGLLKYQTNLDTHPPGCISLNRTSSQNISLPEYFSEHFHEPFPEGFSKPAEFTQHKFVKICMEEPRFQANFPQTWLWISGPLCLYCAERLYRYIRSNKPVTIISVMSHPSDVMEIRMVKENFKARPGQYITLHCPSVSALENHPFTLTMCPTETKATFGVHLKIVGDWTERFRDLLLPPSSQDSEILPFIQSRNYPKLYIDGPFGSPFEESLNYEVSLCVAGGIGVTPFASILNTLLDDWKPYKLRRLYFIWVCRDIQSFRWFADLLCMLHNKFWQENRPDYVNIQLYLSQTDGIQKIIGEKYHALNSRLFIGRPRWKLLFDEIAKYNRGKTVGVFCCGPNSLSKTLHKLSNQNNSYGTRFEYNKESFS
The target of experiment [10] is NADPH oxidase 5 (Homo sapiens) (UniProt Q96PH1). Nature of the experiment: NOX5-dependent H2O2 signal modulators, primary screen, NOX inhibitor project, cell-based, HEK293-NOX5, Amplex Red fluorescence (AID 1161). The settings on record: HEK293-NOX5, ionomycin, 45 min, higher = more signal.
Sequence of NADPH oxidase 5 (Homo sapiens) (Q96PH1 whole entry, looked up): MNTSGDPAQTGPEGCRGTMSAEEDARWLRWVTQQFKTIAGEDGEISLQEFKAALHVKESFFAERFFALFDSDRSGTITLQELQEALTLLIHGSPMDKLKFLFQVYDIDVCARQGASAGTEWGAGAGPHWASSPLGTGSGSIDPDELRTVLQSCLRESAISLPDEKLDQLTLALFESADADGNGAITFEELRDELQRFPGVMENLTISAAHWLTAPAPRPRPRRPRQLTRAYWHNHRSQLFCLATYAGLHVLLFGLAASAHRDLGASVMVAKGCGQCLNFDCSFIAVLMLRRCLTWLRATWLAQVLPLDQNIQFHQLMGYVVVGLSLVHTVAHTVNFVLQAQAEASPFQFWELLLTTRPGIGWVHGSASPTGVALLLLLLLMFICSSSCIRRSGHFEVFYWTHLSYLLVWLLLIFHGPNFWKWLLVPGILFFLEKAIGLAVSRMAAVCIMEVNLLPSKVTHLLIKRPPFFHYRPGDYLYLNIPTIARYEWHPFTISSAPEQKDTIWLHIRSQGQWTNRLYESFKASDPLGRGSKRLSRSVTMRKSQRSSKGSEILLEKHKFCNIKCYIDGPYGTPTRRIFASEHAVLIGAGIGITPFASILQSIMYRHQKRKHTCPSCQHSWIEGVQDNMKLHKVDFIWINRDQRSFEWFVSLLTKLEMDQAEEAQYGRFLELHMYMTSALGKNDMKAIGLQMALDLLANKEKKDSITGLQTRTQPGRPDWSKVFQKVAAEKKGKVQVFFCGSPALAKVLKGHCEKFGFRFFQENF
The nature of experiment [11]: A549 cell viability effects, profiling panel, calcein-AM fluorescence, 48 h, basal (AID 1162). Also: test concentration not given here. The settings on record: higher = more signal.
A short description of experiment [12]: adipocyte viability effects, profiling panel, cell-based, 3T3-L1 adipocytes, calcein-AM fluorescence, 48 h, basal (AID 1163). Also: test concentration not given here. The settings on record: 3T3-L1 adipocytes viability, higher = more signal.
Experiment [13] in a line: HepG2 cell viability effects, profiling panel, calcein-AM fluorescence, 48 h, basal (AID 1164). Also: test concentration not given here. The settings on record: higher = more signal.
A short description of experiment [14]: MM1S cell viability effects, profiling panel, calcein-AM fluorescence, 48 h, basal (AID 1165).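 Also: viability of MM1S multiple myeloma cells under basal unstimulated conditions; test concentration not given here.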 The settings on record: higher = more signal.
Experiment [15] in a line: basal RPMI8226 viability, no added stimulus, profiling panel, cell-based, calcein-AM fluorescence, 48 h, PK04 Diversity Set (AID 1166).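 Also: cells grown under basal conditions without added stimulus; test concentration not given here.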 The settings on record: RPMI8226 myeloma viability, higher = more signal.
Experiment [16] is described as follows: basal HepG2 mitochondrial membrane potential changes, profiling panel, cell-based, JC-1 fluorescence, 24 h, 100 nL compound (AID 1167). Also: test concentration not given here. The settings on record: higher = more signal.
Experiment [17] is described as follows: basal 3T3-L1 adipocyte mitochondrial potential changes, profiling panel, cell-based, JC-1 fluorescence, 3T3-L1 adipocytes, 24 h, 100 nL compound (AID 1168). Also: test concentration not given here. The settings on record: JC-1 mitochondrial fluorescence, higher = more signal, called active from +8 up or from −8 down.
The nature of experiment [18]: basal RPMI8226 mitochondrial membrane potential changes, profiling panel, cell-based, JC-1 fluorescence, 24 h, 100 nL compound (AID 1169). Also: test concentration not given here. The settings on record: RPMI8226 myeloma, JC-1 mitochondrial potential fluorescence, higher = more signal.
A short description of experiment [19]: basal MM1S mitochondrial membrane potential changes, profiling panel, cell-based, JC-1 fluorescence, 24 h, 100 nL compound (AID 1170). Also: test concentration not given here. The settings on record: higher = more signal.
Experiment [20] is described as follows: A549 lung cancer cell viability effects, profiling panel, resazurin fluorescence, 24 h, PK04 Diversity Set (AID 1171). Also: test concentration not given here. The settings on record: higher = more signal, called active from +8 up or from −8 down.

SMILES strings stand for the structures. The source made the active and inactive calls.

Sequence of NADPH oxidase 2 (Homo sapiens) (P04839 whole entry, looked up): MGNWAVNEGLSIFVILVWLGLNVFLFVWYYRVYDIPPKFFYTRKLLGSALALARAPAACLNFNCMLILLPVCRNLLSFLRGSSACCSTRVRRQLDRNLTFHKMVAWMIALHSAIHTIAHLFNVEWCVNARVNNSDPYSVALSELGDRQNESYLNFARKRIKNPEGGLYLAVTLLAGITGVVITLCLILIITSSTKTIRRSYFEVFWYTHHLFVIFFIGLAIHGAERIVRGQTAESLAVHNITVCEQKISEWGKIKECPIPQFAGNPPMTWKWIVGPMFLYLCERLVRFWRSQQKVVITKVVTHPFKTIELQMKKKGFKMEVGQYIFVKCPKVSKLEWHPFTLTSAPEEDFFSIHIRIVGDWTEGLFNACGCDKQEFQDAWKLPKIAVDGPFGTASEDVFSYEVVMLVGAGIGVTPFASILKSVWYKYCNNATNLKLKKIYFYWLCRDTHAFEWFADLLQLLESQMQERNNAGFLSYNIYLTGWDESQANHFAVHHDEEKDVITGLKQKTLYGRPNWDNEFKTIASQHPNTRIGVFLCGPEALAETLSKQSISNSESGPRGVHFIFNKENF

`CC(C)[Si](C#CCCCC#N)(O[C@H](c1ccccc1)c1cn([C@H](C)c2ccccc2)nn1)C(C)C`: the z-score in [1] is 1.03 (inactive); in experiment [3], 1.66 (inactive); in [4] it was 0.878 (inactive); in experiment [5], 0.0478 (inactive); in experiment [6], 0.211 (inactive); in experiment [7] it was 0.147. The z-score was 1.19 (inactive) in experiment [8]; 0.406 (inactive) in experiment [9]; 0.255 in experiment [10]; -1.38 in experiment [11]; -0.348 in experiment [12]; 0.571 in [13]. Besides, the z-score is -0.057 in experiment [14]; -2.68 in [15]; 6.54 in [16]; -0.289 (inactive) in [17]; 0.0785 in [18]; -0.733 in experiment [19]. In addition, in experiment [20], the z-score was 1.07 (inactive). In [2], the composite z-score was -0.0984.

Consider `CC(C)C[C@@H]1NC(=O)[C@H]2C[C@@H](C(=O)NCCCCCCNC(=O)CS)[C@@H](c3ccc(O)cc3)N2C1=O`, for which the z-score was 0.13 (inactive) in experiment [1]; 7.66 (inactive) in [3]; 0.64 (inactive) in experiment [4]; 1.4 (inactive) in [5]; -0.0166 (inactive) in [6]; 0.795 in experiment [7]. Moreover, the z-score in experiment [8] was 1.64 (inactive); in [9], 0.633 (inactive); in experiment [10], 0.755; in experiment [11], -0.889; in [12] it was 0.197; in experiment [13] it was -0.301. The z-score in [14] is -0.397; in experiment [15], 0.266; in experiment [16] it was -1.74; in experiment [17], 0.193 (inactive); in [18], 0.486; in experiment [19], -5.59e-05. For the same compound, the z-score in [20] was 0.0225 (inactive). Besides, the composite z-score in experiment [2] was -0.0603.

`CN(C)CCCCNC(=O)[C@H]1C[C@H]2C(=O)NCC(=O)N2[C@H]1c1cccc(OCCO)c1`: the z-score in experiment [1] was 1.06 (inactive); in experiment [3] it was 0.799 (inactive); in experiment [4], 0.33 (inactive); in [5] it was -0.0825 (inactive); in [6], 0.129 (inactive); in experiment [7] it was -0.0315. Further, the z-score in experiment [8] is -0.241 (inactive); in experiment [9], 0.382 (inactive); in [10], 1.05; in [11], 1.11; in [12] it was -0.237; in experiment [13], -0.13. Moreover, the z-score in [14] is 0.585; in experiment [15], 0.0875; in [16], 0.348; in experiment [17], 0.871 (inactive); in experiment [18] it was -0.223; in experiment [19], -0.348. For the same compound, the z-score in experiment [20] was 1.26 (inactive). In addition, the composite z-score in [2] was -0.007.

`CC(C)CNC(=O)[C@@H]1c2ccccc2C(=O)N(C(C)C)[C@H]1c1ccc(CO)cc1`: the z-score in [1] is 0.941 (inactive); in [3] it was 0.747 (inactive); in [4], -0.483 (inactive); in experiment [5], -0.758 (inactive); in experiment [6], -0.779 (inactive); in experiment [7], 1.85. The z-score is -0.215 (inactive) in experiment [8]; 0.443 (inactive) in [9]; 0.887 in experiment [10]; 0.456 in experiment [11]; 1.27 in experiment [12]; 1.15 in [13]. In addition, the z-score was 0.333 in experiment [14]; 1.49 in experiment [15]; 1.49 in experiment [16]; 1.29 (inactive) in [17]; 0.793 in experiment [18]; -0.357 in [19]. Besides, the z-score in [20] is -0.174 (inactive). Moreover, the composite z-score in [2] was -0.0559.

Take `CCCCN1CC=CC23O[C@@H]4C=CCOC(=O)[C@@H]4[C@H]2C(=O)N(C(CO)C(C)C)[C@@H]3C1=O` (stereo not given in full): the z-score in experiment [1] was -0.62 (inactive); in experiment [3] it was 1.16 (inactive); in experiment [4], 0.574 (inactive); in experiment [5] it was 1.06 (inactive); in experiment [6], 0.407 (inactive); in experiment [7], -0.272. In addition, the z-score in [8] is 0.835 (inactive); in experiment [9] it was 0.17 (inactive); in [10], 1.88; in [11] it was -0.503; in [12] it was -1.13; in [13] it was -0.803. Also, the z-score was 0.543 in experiment [14]; -0.42 in [15]; -0.528 in [16]; -0.713 (inactive) in experiment [17]; 0.184 in [18]; -0.071 in experiment [19]. In experiment [20], the z-score was -0.519 (inactive). In [2], this compound returned a composite z-score of -0.0697.

As for `COC(=O)Cn1c(C(=O)N(C)C)cc2c1C[C@H]1CN(C(=O)c3ccccc3)[C@@](Cc3ccc(OC)cc3)(C(=O)OC)[C@@H]21`, the z-score in experiment [1] is -1.35 (inactive); in experiment [3], 2.81 (inactive); in [4], 0.765 (inactive); in [5], 1.04 (inactive); in [6], 0.765 (inactive); in [7] it was -0.62. For the same compound, the z-score was 0.494 (inactive) in experiment [8]; -0.539 (inactive) in [9]; 0.813 in [10]; -0.199 in experiment [11]; -0.714 in [12]; 0.496 in experiment [13]. For the same compound, the z-score is 0.611 in experiment [14]; -0.734 in [15]; 3.44 in [16]; -0.881 (inactive) in experiment [17]; -0.329 in [18]; -1.36 in experiment [19]. For the same compound, the z-score in experiment [20] was -0.31 (inactive). The same compound yielded a composite z-score in [2] of 0.546.

Regarding `C[N+](C)(C)CCCC[C@@H]1NC(=O)[C@H]2C[C@@H](C(=O)NCCCCCNC(=O)CS)[C@@H](c3ccc(O)cc3)N2C1=O`, the z-score is 1.65 (inactive) in [1]; 0.105 (inactive) in experiment [3]; -0.38 (inactive) in experiment [4]; -0.364 (inactive) in experiment [5]; -2.52 (inactive) in [6]; 1.46 in experiment [7]. For the same compound, the z-score in experiment [8] is 0.236 (inactive); in experiment [9], 0.335 (inactive); in [10] it was 1.52; in [11], 0.809; in [12], -0.464; in experiment [13] it was 0.664. Further, the z-score in experiment [14] is 0.949; in [15], -1.51; in experiment [16] it was 1.45; in [17], -0.0341 (inactive); in experiment [18], 0.287; in experiment [19], -0.013. For the same compound, the z-score in experiment [20] was -0.567 (inactive). The same compound yielded a composite z-score in experiment [2] of -0.0162.

Consider `CCCCC(O)C1C=CC2C(=O)N(C)C(=O)C2N1Nc1ccccc1` (stereo not given), for which the z-score was -1.37 (inactive) in [1]; -0.242 (inactive) in experiment [3]; 0.735 (inactive) in [4]; 0.243 (inactive) in experiment [5]; 1.17 (inactive) in [6]; -1.35 in [7]. Also, the z-score in experiment [8] is -1.32 (inactive); in [9], -3.48 (inactive); in [10], -2.72; in experiment [11] it was -0.961; in experiment [12] it was -1.89; in experiment [13], -0.595. In addition, the z-score in [14] is -1.29; in experiment [15], -0.419; in [16], -1.73; in experiment [17], 0.64 (inactive); in experiment [18], -0.16; in experiment [19] it was 0.402. The z-score in [20] was -0.98 (inactive). In experiment [2], this compound registered a composite z-score of 0.165.
